Measured values: PubChem BioAssay AID651595 (National Center for Advancing Translational Sciences (NCATS), 2012)
The whole screen tested about 1,100 compounds, of which fewer than 10 were called active. Inconclusive results (about 6%) are left out. Calls come from the whole dose curve; as a rule, active = well fitted cell-killing curve with a large enough effect; inconclusive = small, poorly fitted or top-dose-only effect; inactive = flat fitted curve, though single readings scatter. Only a sample is shown.

Assay: qHTS of Nrf2 Activators: Hit Validation in Cytotox Assay;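 note: compound exposure lasted 24 hours before the ATP readout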; for activity change, negative = cytotoxicity: 0% is about no effect
Conditions: Cell viability counter-screen for Nrf2 activator hits; series mostly up to 46.1 µM; activity change, negative = cytotoxicity: at the top concentration
Source text: Many diseases have some form of oxidative stress injury and ties to inflammation, causing a host of problems for the patient. The antioxidant response element (ARE) plays an important role in alleviating the harmful effects of oxidative stress. The antioxidant response element (ARE) is a transcriptional regulatory element involved in the activation of genes coding for a number of antioxidant proteins and detoxifying enzymes. These enzymes work in concert to protect tissues from oxidative insults and chemical toxicities in human hepatocytes and immune cells. The protective effects of ARE activation are primarily triggered through Nrf2 (NF-E2-related factor) binding to and activating AREs. It is known that Nrf2 controls the production of over 250 antioxidant and detoxification proteins (Hu et al., 2006), thereby protecting tissues by increasing cellular antioxidant content and suppressing inflammatory signaling pathways. The transcription factor Nrf2 is a central link between oxidative chemicals, such as phenolic antioxidants and electrophilic compounds, and the activation of ARE. Nrf2 levels are constitutively low as a consequence of its interaction with Keap1, which targets its degradation (Zipper and Mulcahy, 2002). Electrophiles react with key cysteine residues in Keap1, releasing Nrf2 and allowing its translocation to the nucleus. Once within the nucleus, Nrf2 complexes with coactivators such as p300, and binds to the AREs to induce gene transcription of cytoprotective enzymes, resulting in the prevention of toxicity. Activation of Nrf2 protects tissues by increasing cellular antioxidant content and suppressing inflammatory signaling pathways. Identifying novel and potent Nrf2 activators by using the AREc32 cell line to detect ARE activation by small molecules will lead to the identification and development of probes to study protective pathways in multiple tissues. These specific probes are essential to study the ARE pathway, and eventually to determine whether this pathway does activate genes that could protect against a host of diseases, including cardiovascular diseases, obesity, diabetes, Alzheimer's, and Parkinson's disease.
This project's aim is to identify novel and potent Nrf2 activators by using the AREc32 cell line to detect ARE activation by small molecules, which will lead to the identification and development of probes to study the ARE pathway. Cytotoxic compounds are flagged as active, and inactivity is desired in this assay.
NIH Chemical Genomics Center [NCGC]
NIH Molecular Libraries Probe Centers Network [MLPCN]
Assay Submitter (PI): Curtis Klaassen, University of Kansas Medical Center
Cell viability after compound treatment was measured using a luciferase-coupled ATP quantitation assay (CellTiter-Glo, Promega) in AREc32_fluc cells. The change of intracellular ATP content indicates the number of metabolically competent cells after compound treatment. AREc32_fluc cells were harvested from T225 flask and resuspended in phenol red free OPTI-MEM medium with 5% FBS. Then 5 microL of 200,000 cells/ml resuspended cells was dispensed into each well of white, solid bottom, 1536-well tissue culture-treated plates using a Multidrop Combi dispenser. After overnight culture at 37 degrees C with 5% CO2, a total of 23 nL of compounds at 7 selected concentrations from the cherry pick or positive control (40 uM stock of CDDO-IM and 2 mM of tBHQ) in DMSO was transferred to each well of the assay plate using a pintool (Kalypsys, San Diego, CA), and the plates were further incubated at 37 degrees C with 5% CO2 for 24 hours. After that, 4 microL of CellTilter-GloTM luminescent substrate mix (Promega) was added to each well. The plate was incubated at room temperature for 30 minutes. The plates were measured on a ViewLux plate reader (PerkinElmer) with clear filter.
Potency is the fitted concentration of half-maximal effect.

Row | Structure (SMILES) | activity change, negative = cytotoxicity | Potency
1 | C(=Cc1cnnc2ccccc12)c1ccccc1 | -3.58% (inactive) | 
2 | CCOC(=O)COn1c(=O)c(-c2ccco2)[n+]([O-])c2ccccc21 | 5.99% (inactive) | 
3 | Cn1cnnc1Sc1ccc(/C=C/C(=O)c2ccc(O)cc2)cc1[N+](=O)[O-] | -12.4% (inactive) | 
4 | O=C(Cn1cnc2scc(-c3cccc([N+](=O)[O-])c3)c2c1=O)NCc1ccco1 | -1.79% (inactive) | 
5 | N#C/C(=C1/C(=O)Nc2ccc(Br)cc21)c1ccccn1 | 1.23% (inactive) | 
6 | O=C(Nc1ccccn1)c1ccc(Cl)c([N+](=O)[O-])c1 | 0.552% (inactive) | 
7 | O=C1/C(=C/c2ccccc2O)SC(=S)N1Cc1cccnc1 | 4.53% (inactive) | 
8 | O=C(Nc1ccccc1[N+](=O)[O-])C1COc2ccccc2O1 (stereo not drawn) | 1.87% (inactive) | 
9 | c1ccc(N2CC3COc4ccccc4C3=N2)cc1 (stereo not drawn) | 4.77% (inactive) | 
10 | Cc1sc2c(c1C)C(=O)NC(c1ccccc1F)N2 (stereo not drawn) | 5.03% (inactive) | 
11 | O=c1[nH]ncc(N/N=C\c2cccs2)c1Cl | 2.39% (inactive) | 
12 | Cc1ccc2ccc(C3C(=O)c4ccccc4C3=O)nc2c1 | 3.2% (inactive) | 
13 | Cc1ccc(S(=O)(=O)c2nc(S(C)(=O)=O)sc2N2CCC(C)CC2)cc1 | -3.41% (inactive) | 
14 | O=C1C(Cl)=C(Nc2ccccc2)C(=O)c2ccccc21 |  | 16.4 µM (active)
15 | N#Cc1c(-c2ccco2)cc(-c2ccc(F)cc2)nc1N | 8.67% (inactive) | 
16 | Clc1nc(-c2ccccc2)cc(-c2ccccc2)n1 | 2.29% (inactive) | 
17 | O=C(c1ccccc1)[C@@H]1[C@@H]2C(=O)N(c3ccc(F)cc3)C(=O)[C@@H]2C2CCCN21 (stereo partly drawn) | 4.57% (inactive) | 
18 | CCCCn1c(O)c(N=Nc2ccccn2)c2ccccc21 | -4.62% (inactive) | 
19 | CCOc1ccccc1NC(=S)NC(=O)c1ccco1 | -1.64% (inactive) | 
20 | O=C1C(=Cc2ccccc2[N+](=O)[O-])Cc2ccccc21 | -13.3% (inactive) | 
21 | CN1c2ccsc2/C(=N/Nc2ccccc2)CS1(=O)=O | -1.51% (inactive) | 
22 | O=C(/C=C/c1ccco1)Nc1cccc(S(=O)(=O)N2CCOCC2)c1 | 6.93% (inactive) | 
23 | O=C(N/N=C/c1ccc(-c2cccc([N+](=O)[O-])c2)o1)c1cccs1 | -2.3% (inactive) | 
24 | CC(C)CCn1c(O)c(N=Nc2ccccn2)c2ccccc21 | 5.08% (inactive) | 
25 | COc1ccccc1NC(=O)C(=O)Nc1ccccn1 | -2.4% (inactive) | 
26 | O=C(Nc1nc2ccc(F)cc2s1)c1ccc([N+](=O)[O-])o1 | -20.4% (inactive) | 
27 | CCOC(=O)c1c(-c2ccco2)csc1NC(=O)CSc1nnc(N)s1 | -11.5% (inactive) | 

Row | Structure (SMILES) | activity change, negative = cytotoxicity | Potency
28 | Fc1cc(F)c2nc(Nc3nc4cc5c(cc4s3)OCO5)sc2c1 | -28.7% (inactive) | 
29 | Cc1ccc(S(=O)(=O)/N=C(/NNC(=O)c2cccc(Cl)c2)c2ccccc2)cc1 | -0.738% (inactive) | 
30 | Cc1cc(=O)oc2c(C(=O)/C=C\c3cccs3)c(O)ccc12 | -9.76% (inactive) | 
31 | COc1ccc2[nH]c3c(NCc4ccco4)ncnc3c2c1 | -2.65% (inactive) | 
32 | Nc1ccc2c(c1)Cc1c(F)cccc1-2 | 6.2% (inactive) | 
33 | CC1CCCCC1NC(=O)COC(=O)c1c2c(nc3ccccc13)/C(=C/c1ccco1)CC2 (stereo not drawn) | -2.82% (inactive) | 
34 | c1cncc(-c2noc(-c3cccc4ccccc34)n2)c1 | -0.825% (inactive) | 
35 | Nc1c(Cl)cc(N=Nc2ccccc2)cc1Cl | -1.01% (inactive) | 
36 | Clc1cccc(Cc2c(-c3ccco3)nc3c4ccccc4ccn23)c1 | -6.06% (inactive) | 
37 | CN1CCCC1CCNc1ccc2c(=O)c3ccccc3oc2c1 (stereo not drawn) | 0.572% (inactive) | 
38 | N#CC1CC(c2ccccc2)=NN1c1ccccc1[N+](=O)[O-] (stereo not drawn) | -5.07% (inactive) | 
39 | CCOC(=O)c1ccccc1N/C=C/C(=O)c1cccs1 | -4.29% (inactive) | 
40 | COC(=O)c1c(NC(=O)c2ccco2)sc(C)c1C | 8.04% (inactive) | 
41 | O=C(/C=C/c1ccco1)Nc1cccnc1Cl | -10.5% (inactive) | 
42 | O=C(N/N=C\c1ccco1)Nc1cccc(Cl)c1 | -10.8% (inactive) | 
43 | CC(/C=N/NC(=O)Cc1cccn1C)=C\c1ccco1 | 7.92% (inactive) | 
44 | O=c1[nH]c(/C(Cl)=C/c2cc(Cl)ccc2O)nc2cc(Cl)ccc12 | -1.06% (inactive) | 
45 | O=C(/C(C=Nc1ccc(F)cc1)=C(/O)c1ccco1)C(F)(F)F | 0.0691% (inactive) | 
46 | CNc1ccccc(C(=O)/C=C/c2ccccc2OC)c1=O | 0.226% (inactive) | 
47 | Cc1ccc([N+](=O)[O-])cc1NC(=O)c1ccc(C(C)(C)C)cc1 | -1.77% (inactive) | 
48 | O=[N+]([O-])c1ccc(/C=[N+](\[O-])[C@@H]2CCCC[C@@H]2/[N+]([O-])=C/c2ccc([N+](=O)[O-])o2)o1 |  | 18.4 µM (active)
49 | O=C(/C=C/c1ccc2c(c1)OCO2)c1ccc(O)cc1O | -2.12% (inactive) | 
50 | COC(=O)c1sccc1NC(=O)c1cccc(OC)c1 | -4.2% (inactive) | 
51 | CC(C)Nc1ccc(-c2nc(-c3ccco3)no2)cc1[N+](=O)[O-] | 10.1% (inactive) | 
52 | Cc1csc(NC(=O)/C=C/c2ccco2)n1 | 6.19% (inactive) | 
53 | O=C(CSc1ccccn1)N/N=C/c1ccccc1[N+](=O)[O-] | 2.77% (inactive) | 
